# Assay results as given in PubChem BioAssay (NCI).
# Compounds without any hit were thinned out: in the full panel of roughly 79,000, 15% have a hit. Unmarked numbers belong to inactive results. Active and inactive are the calls of the source. Cut-off read from the data, not from the text of the source: active = growth inhibition above about 70%; inactive = the rest.
# Experiments:
# [1] = NCI Yeast Anticancer Drug Screen. Data for the rad50 strain (AID 155);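 note: 0% = growth of vehicle-only cultures of the same strain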; conditions: S. cerevisiae rad50 strain growth inhibition, active compounds read high
# How it was run: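 DNA repair mutant yeast, compound exposure, growth read-out; inhibition is taken relative to vehicle.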
# [2] = NCI Yeast Anticancer Drug Screen. Data for the mec2-1 strain (AID 157); conditions: S. cerevisiae mec2-1 strain, active compounds read high
# How it was run: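 Compounds were applied to mec2-1 yeast cells. Their growth was then compared with that of vehicle-treated cultures to give growth inhibition.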
# [3] = NCI Yeast Anticancer Drug Screen. Data for the sgs1 mgt1 strain (AID 161);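 note: 0% = growth of cultures given vehicle only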; conditions: S. cerevisiae sgs1 mgt1 strain, active compounds read high
# How it was run: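 Compounds are added to genetically altered yeast, and growth is compared with cultures given vehicle alone to give percent inhibition.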
# [4] = NCI Yeast Anticancer Drug Screen. Data for the cln2 rad14 strain (AID 165);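 note: 0% = growth equal to vehicle treated cultures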; conditions: S. cerevisiae cln2 rad14 strain, active compounds read high
# How it was run: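 Strain: cln2 rad14 yeast, altered in cell cycle control and DNA damage repair. Read-out: growth inhibition vs vehicle.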
# [5] = NCI Yeast Anticancer Drug Screen. Data for the bub3 strain (AID 167); conditions: S. cerevisiae bub3 mutant strain, active compounds read high
# How it was run: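 In this screen, a yeast mutant lacking normal mitotic checkpoint function is challenged with compound. Relative growth versus vehicle gives the inhibition value.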
# [6] = NCI Yeast Anticancer Drug Screen. Data for the mlh1 rad18 strain (AID 175); conditions: S. cerevisiae mlh1 rad18 strain growth inhibition, active compounds read high
# How it was run: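 A repair-deficient yeast strain is exposed to test compound, and growth is scored relative to vehicle-treated controls.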
# [7] = at 5.0 µM (retest, dose inferred, filed as 0.5)
# [8] = at 50.0 µM (retest, dose inferred, filed as 5.0)
SMILES,"growth inhibition [1, 7]","growth inhibition [1, 8]",growth inhibition ([1]; at 50.0 µM),"growth inhibition [2, 7]","growth inhibition [2, 8]",growth inhibition ([2]; at 50.0 µM),"growth inhibition [3, 7]","growth inhibition [3, 8]",growth inhibition ([3]; at 50.0 µM),"growth inhibition [4, 7]","growth inhibition [4, 8]",growth inhibition ([4]; at 50.0 µM),"growth inhibition [5, 7]","growth inhibition [5, 8]",growth inhibition ([5]; at 50.0 µM),"growth inhibition [6, 7]","growth inhibition [6, 8]",growth inhibition ([6]; at 50.0 µM)
O=C(Oc1ccc(/C=C/[n+]2ccccc2)c(OC(=O)c2ccccc2)c1)c1ccccc1,-4%,93% (active),49.6%,14%,97% (active),18.7%,-11%,95% (active),70.2% (active),-8%,91% (active),5.7%,1%,83% (active),-1.45%,7%,98% (active),48.7%
C[Si](C)(C)CN1C(=O)c2ccccc2C1(O)c1ccccc1 (stereo not given),-2%,69%,69.8%,-1%,66%,35.8%,-4%,74% (active),47.5%,-1%,29%,42.5%,-3%,33%,4.2%,-1%,69%,71.2% (active)
CCCC(C)c1ccc(O)cc1 (stereo not given),6%,13%,57.4%,1%,16%,43.9%,0%,16%,51.7%,4%,-3%,-26.3%,-2%,17%,24.6%,2%,39%,91.7% (active)
CCCCCCCCCCCCCCCCCC[n+]1cccc(C(=O)c2ccccc2)c1,58%,99% (active),99.3% (active),92% (active),100% (active),99.5% (active),97% (active),99% (active),99.5% (active),56%,98% (active),97.3% (active),68%,99% (active),98.7% (active),98% (active),99% (active),99.5% (active)
C/C(=N/Nc1ccc([N+](=O)[O-])cc1[N+](=O)[O-])C(=O)O,11%,69%,95.3% (active),2%,63%,59.8%,-1%,76% (active),97.5% (active),-1%,21%,13.2%,-1%,72% (active),98.5% (active),-2%,91% (active),96.8% (active)
O=C1c2cc(O)ccc2C(=O)c2c1ccc(O)c2O,11%,98% (active),98.7% (active),14%,99% (active),97.2% (active),12%,98% (active),96.5% (active),12%,97% (active),90.7% (active),4%,98% (active),97.8% (active),4%,99% (active),98.2% (active)
O=C(CBr)C1(Br)CCN(Cc2ccccc2)CC1,19%,99% (active),99.3% (active),17%,99% (active),99.8% (active),22%,99% (active),99.6% (active),8%,99% (active),97.6% (active),6%,99% (active),99.5% (active),30%,99% (active),99.6% (active)
CCC(C)SC1SCC2C(=O)N(C)C3(CC3C)C(=O)OCC(NC(=O)c3nc4ccccc4cc3O)C(=O)NC(C)C(=O)N(C)C1C(=O)N(C)C1(CC1C)C(=O)OCC(NC(=O)c1nc3ccccc3cc1O)C(=O)NC(C)C(=O)N2C (stereo not given),98% (active),89% (active),89.7% (active),99% (active),92% (active),91.9% (active),80% (active),93% (active),92.4% (active),79% (active),94% (active),88.7% (active),75% (active),93% (active),91.2% (active),94% (active),84% (active),89.8% (active)
O=C1/C(=C/c2ccccc2)CN(C(=O)CCN2CCCC2)C/C1=C\c1ccccc1,5%,83% (active),91.8% (active),10%,86% (active),90.5% (active),99% (active),96% (active),91.3% (active),99% (active),96% (active),89.7% (active),99% (active),96% (active),92.2% (active),2%,89% (active),90.5% (active)
COc1ccc2c3c(c4cc(OC)c(OC)cc4c2c1)CN1CCC[C@H]1[C@@H]3O,19%,99% (active),89.4% (active),7%,99% (active),90.6% (active),97% (active),98% (active),91.1% (active),90% (active),97% (active),88.2% (active),95% (active),98% (active),89.7% (active),98% (active),97% (active),89.2% (active)
